According to the supplement of paper PMC6555819:

test system: LXRb:RXRa (NR concentration 270 nM, RXRa partner concentration 90 nM); test: PBM binding z-score (relative to random genomic background probes); higher = stronger binding; sequences stand for … in GC…GCGATTGACAGCGTAGAATGAAGG
Outline: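 Binding z-scores were set against random background probes. The data came from custom Agilent 4×180K protein-binding microarrays carrying double-stranded probes with 34-nt variable regions, incubated 1 h with ligand-free nuclear receptor dimers. Partner-specific antibodies detected binding, and scanned fluorescence was regression-normalized.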

| Sequence | PBM binding z-score |
| --- | --- |
| CTATGTAGGTTAAGGGGGTCATTCAGTTTGAAAG | 6.24 |
| CCGAGTAGGTTACGAGGGGGCATGCAGTGCGAAT | 5.49 |
| TCGAGCAGGTTACGGGGGCATTCAGGGATGAAGA | 4.88 |
| CTATGTAGGTTAAGGGGGCCATTCAGTTTGAAAG | 4.2 |
| TCGGGTAGGTTACGGGGGCATTCAGGGATGAAGA | 5.75 |
| CTATGTAGGTTAAGGGGGTCTTTCAGTTTGAAAG | 3.78 |
| CTGTGTAGGTTAAGGGGGTCATTCAGTTTGAAAG | 6.55 |
| CTATGTAGATTAAGGGGGTCATTCAGTTTGAAAG | 6.12 |
| CCGAGTAGGTTACGAGGGGGTATTCAGTGCGAAT | 4.28 |
| TCGAGTAGGTTAAGGGGGCATTCAGGGATGAAGA | 4.58 |
| CCGATTAGGTTACGAGGGGGCATTCAGTGCGAAT | 6.42 |
| CTATGTAGGTTAAGCGGGTCATTCAGTTTGAAAG | 2.56 |
| CTATGTAGGTTAAGGGGGTCATGCAGTTTGAAAG | 6.22 |
| CTATGTAGGTTAAGGGGGGCATTCAGTTTGAAAG | 6.04 |
| CTATGTAGGTTAAAGGGGTCATTCAGTTTGAAAG | 5.82 |
| CCGAGTAGGTCACGAGGGGGCATTCAGTGCGAAT | 6.56 |
| TCGAGTAGGTTATGGGGGCATTCAGGGATGAAGA | 4.74 |
| CTGAGTAGGTTACGAGGGGGCATTCAGTGCGAAT | 6.26 |
| TCGAGTAGGTTACGGGGGCATTCCGGGATGAAGA | 4.94 |
| CCGAGTAGGTTAAGAGGGGGCATTCAGTGCGAAT | 5.79 |

| Sequence | PBM binding z-score |
| --- | --- |
| TCGAGTACGTTACGGGGGCATTCAGGGATGAAGA | 3.82 |
| CTATGTAGGTAAAGGGGGTCATTCAGTTTGAAAG | 5.98 |
| CCGAGTAGGTTACGAGGGGGCAGTCAGTGCGAAT | 5.55 |
| CAGAGTAGGTTACGAGGGGGCATTCAGTGCGAAT | 6.23 |
| TCGAGTAGGATACGGGGGCATTCAGGGATGAAGA | 3.58 |
| CCGAGTAGGTTACGAGGAGGCATTCAGTGCGAAT | 0.864 |
| CTATGTAGGTTAAGGGGGTCATTCATTTTGAAAG | 6.23 |
| CCGAGTAGGTTACGAGGGGGCATTCTGTGCGAAT | 6.24 |
| TCGAGTATGTTACGGGGGCATTCAGGGATGAAGA | 4.72 |
| TCGAGTAGGTTACGGGGGCATTCTGGGATGAAGA | 5.03 |
| CTATGAAGGTTAAGGGGGTCATTCAGTTTGAAAG | 6.37 |
| CCGAGTAGGTTACGTGGGGGCATTCAGTGCGAAT | 6.74 |
| CCGAGTAGGTTACGAGGGGGCATTGAGTGCGAAT | 6.12 |
| CCGAGTAGGTTACGAGGGGGCACTCAGTGCGAAT | 5.48 |
| TCGAGTAGGTTACGGGGGCCTTCAGGGATGAAGA | 4.15 |
| TCGAGTAGGTTACGCGGGCATTCAGGGATGAAGA | -0.00737 |
| TCGAGTAGGTTACGGGGTCATTCAGGGATGAAGA | 5.33 |
| CTATGTAGGTTCAGGGGGTCATTCAGTTTGAAAG | 6.31 |
| TCGAGTAGGTTACGGGGGCTTTCAGGGATGAAGA | 4.46 |
